The campaign covered roughly 5,500 compounds. About 2,000 (36%) were called active. Another 18% or so got no clear call; they are omitted. Rule as the data show it: active = normalized growth mostly below about 0.91 (no sharp cut-off); inconclusive = no clear call, values can overlap the other calls; inactive = mostly above about 0.92. Some of the results follow.
Test: chemical genetic growth profiling, strain panel (AID 1159580);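 also: tested at 20 µM; growth read once vehicle control cultures reached saturation at 30 °C; 1 = growth at the plate median or of vehicle wells; lower values mean less growth of the strain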
Settings: S. cerevisiae deletion strains, growth OD

Measured: normalized growth

CC(=O)OC1CC[C@@]2(C)C(CCC3C2CC[C@]2(C)C(C4=CC(=O)OC4)C(OC(C)=O)CC32O)C1 (stereo not given in full)
active: locus YBR021W, strain FUR4, stronger effect = lower value 0.837
inactive: locus YAL013W, strain DEP1, stronger effect = lower value 0.988 | locus YAL021C, strain ccr4, stronger effect = lower value 0.989 | locus YAL026C, strain drs2, stronger effect = lower value 0.979 | locus YAL030W, strain snc1, stronger effect = lower value 0.998 | locus YBL061C, strain skt5, stronger effect = lower value 0.994 | locus YBR009C, strain hhf1, stronger effect = lower value 1 | locus YBR023C, strain chs3, stronger effect = lower value 0.995 | locus YBR171W, strain sec66, stronger effect = lower value 0.987 | locus YBR229C, strain ROT2, stronger effect = lower value 0.997 | locus YBR231C, strain swc5, stronger effect = lower value 0.979 | locus YBR279W, strain paf1, stronger effect = lower value 0.984 | locus YCL011C, strain gbp2, stronger effect = lower value 0.972 | locus YCL016C, strain dcc1, stronger effect = lower value 0.971 | locus YCL029C, strain bik1, stronger effect = lower value 1.01 | locus YCL069W, strain vba3, stronger effect = lower value 0.999 | locus YCR088W, strain abp1, stronger effect = lower value 0.999 | locus YDL005C, strain med2, stronger effect = lower value 0.972 | locus YDL035C, strain GPR1, stronger effect = lower value 1.01 | locus YDL040C, strain nat1, stronger effect = lower value 0.99 | locus YDL074C, strain BRE1, stronger effect = lower value 0.972 | locus YDL101C, strain DUN1, stronger effect = lower value 1 | locus YDL134C, strain PPH21, stronger effect = lower value 1.03 | locus YDL185W, strain tfp1, stronger effect = lower value 1.02 | locus YDL192W, strain arf1, stronger effect = lower value 1 | locus YDR001C, strain nth1, stronger effect = lower value 0.986 | locus YDR069C, strain doa4, stronger effect = lower value 0.942 | locus YDR101C, strain arx1, stronger effect = lower value 1.01 | locus YDR137W, strain rgp1, stronger effect = lower value 0.986 | locus YDR159W, strain sac3, stronger effect = lower value 1.03 | locus YDR162C, strain NBP2, stronger effect = lower value 1 | locus YDR195W, strain ref2 0.951 | locus YDR297W, strain sur2, stronger effect = lower value 0.989 | locus YDR318W, strain mcm21, stronger effect = lower value 0.992 | locus YDR334W, strain swr1, stronger effect = lower value 0.976 | locus YDR335W, strain msn5, stronger effect = lower value 0.978 | locus YDR388W, stronger effect = lower value 1.01 | locus YDR392W, strain spt3, stronger effect = lower value 1.01 | locus YDR502C, strain sam2, stronger effect = lower value 0.994 | locus YEL003W, strain gim4, stronger effect = lower value 0.988 | locus YEL037C, strain rad23, stronger effect = lower value 0.997 | locus YEL061C, strain CIN8 (second series), stronger effect = lower value 0.985 | locus YEL061C, strain CIN8, stronger effect = lower value 0.997 | locus YER015W, strain faa2, stronger effect = lower value 0.983 | locus YER016W, strain bim1, stronger effect = lower value 0.965 | locus YER110C, stronger effect = lower value 1.01 | locus YER111C, strain swi4, stronger effect = lower value 0.978 | locus YER155C, strain BEM2 (second series), stronger effect = lower value 1.01 | locus YER155C, strain BEM2, stronger effect = lower value 0.996 | locus YER167W, strain BCK2, stronger effect = lower value 0.997 | locus YFR010W, strain ubp6, stronger effect = lower value 1 | locus YGL078C, strain dbp3, stronger effect = lower value 1 | locus YGL086W, strain mad1, stronger effect = lower value 1 | locus YGL167C, strain pmr1, stronger effect = lower value 0.982 | locus YGL173C, strain kem1, stronger effect = lower value 0.987 | locus YGL227W, strain vid30, stronger effect = lower value 0.98 | locus YGL240W, strain doc1, stronger effect = lower value 0.99 | locus YGL248W, strain PDE1, stronger effect = lower value 0.995 | locus YGL253W, strain hxk2, stronger effect = lower value 0.964 | locus YGR135W, strain pre9, stronger effect = lower value 1.01 | locus YGR229C, strain SMI1, stronger effect = lower value 0.976 | locus YGR252W, strain gcn5, stronger effect = lower value 0.993 | locus YHR013C, strain ard1, stronger effect = lower value 0.943 | locus YHR027C, strain rpn1, stronger effect = lower value 0.97 | locus YHR079C, strain IRE1 (second series), stronger effect = lower value 1 | locus YHR094C, strain hxt1, stronger effect = lower value 1 | locus YHR129C, strain ARP1, stronger effect = lower value 1 | locus YHR142W, strain chs7, stronger effect = lower value 0.958 | locus YHR200W, strain rpn10, stronger effect = lower value 1.01 | locus YIL066C, strain RNR3, stronger effect = lower value 1.01 | locus YIL073C, strain SPO22, stronger effect = lower value 1.04 | locus YIL125W, strain kgd1, stronger effect = lower value 1.02 | locus YIR030C, strain dcg1, stronger effect = lower value 1 | locus YJL092W, strain hpr5, stronger effect = lower value 0.986 | locus YJL095W, strain BCK1 (second series), stronger effect = lower value 0.993 | locus YJL095W, strain BCK1, stronger effect = lower value 0.999 | locus YJL115W, strain asf1, stronger effect = lower value 0.959 | locus YJL129C, strain trk1, stronger effect = lower value 0.956 | locus YJL134W, strain LCB3, stronger effect = lower value 0.995 | locus YJL154C, strain vps35, stronger effect = lower value 0.975 | locus YJL164C, strain tpk1, stronger effect = lower value 1 | locus YJL166W, strain qcr8, stronger effect = lower value 0.957 | locus YJL168C, strain set2, stronger effect = lower value 1.01 | locus YJL187C, strain SWE1 (second series), stronger effect = lower value 0.99 | locus YJL187C, strain SWE1, stronger effect = lower value 0.982 | locus YJR075W, strain HOC1, stronger effect = lower value 0.997 | locus YKL009W, strain mrt4, stronger effect = lower value 1.01 | locus YKL068W, stronger effect = lower value 1.01 | locus YKL085W, strain MDH1 (second series), stronger effect = lower value 1.01 | locus YKL085W, strain MDH1, stronger effect = lower value 1.01 | locus YKL160W, strain elf1, stronger effect = lower value 0.975 | locus YKR001C, strain vps1, stronger effect = lower value 1.01 | locus YKR026C, strain gcn3, stronger effect = lower value 0.993 | locus YKR091W, strain srl3, stronger effect = lower value 0.974 | locus YLL001W, strain dnm1, stronger effect = lower value 0.998 | locus YLL026W, stronger effect = lower value 0.983 | locus YLL041C, strain sdh2, stronger effect = lower value 1 | locus YLR027C, strain aat2, stronger effect = lower value 0.983 | locus YLR039C, strain RIC1, stronger effect = lower value 1.02 | locus YLR058C, strain SHM2, stronger effect = lower value 1 | locus YLR102C, strain apc9, stronger effect = lower value 1.01 | locus YLR221C, strain rsa3, stronger effect = lower value 0.997 | locus YLR258W, strain gsy2, stronger effect = lower value 0.979 | locus YLR262C, strain YPT6 (second series), stronger effect = lower value 0.974 | locus YLR262C, strain YPT6, stronger effect = lower value 1.03 | locus YLR268W, strain sec22, stronger effect = lower value 1.01 | locus YLR320W, strain mms22, stronger effect = lower value 1.01 | locus YLR342W, strain FKS1 (second series), stronger effect = lower value 0.986 | locus YLR342W, strain FKS1, stronger effect = lower value 1.01 | locus YLR357W, strain rsc2, stronger effect = lower value 0.967 | locus YLR370C, strain arc18, stronger effect = lower value 0.974 | locus YLR371W, strain rom2, stronger effect = lower value 0.996 | locus YLR384C, strain iki3, stronger effect = lower value 0.971 | locus YLR418C, strain cdc73, stronger effect = lower value 1.03 | locus YML016C, strain PPZ1, stronger effect = lower value 1 | locus YML032C, strain rad52, stronger effect = lower value 1.01 | locus YML120C, strain ndi1, stronger effect = lower value 0.996 | locus YML124C, strain tub3, stronger effect = lower value 1.01 | locus YMR058W, strain fet3, stronger effect = lower value 0.977 | locus YMR078C, strain ctf18, stronger effect = lower value 1.02 | locus YMR125W, strain sto1, stronger effect = lower value 0.977 | locus YMR129W, stronger effect = lower value 0.981 | locus YMR205C, strain PFK2, stronger effect = lower value 0.994 | locus YMR223W, strain ubp8, stronger effect = lower value 1 | locus YMR231W, strain pep5, stronger effect = lower value 0.99 | locus YMR307W, strain GAS1, stronger effect = lower value 1.02 | locus YNL067W, strain RPL9B, stronger effect = lower value 1.01 | locus YNL071W, strain lat1, stronger effect = lower value 0.999 | locus YNL153C, strain GIM3, stronger effect = lower value 1 | locus YNL209W, strain ssb2, stronger effect = lower value 0.996 | locus YNL233W, strain BNI4, stronger effect = lower value 0.989 | locus YNL248C, strain rpa49, stronger effect = lower value 0.946 | locus YNL250W, strain rad50, stronger effect = lower value 1.02 | locus YNL271C, strain bni1, stronger effect = lower value 1.01 | locus YNL298W, strain CLA4, stronger effect = lower value 1.04 | locus YNL307C, strain MCK1, stronger effect = lower value 1.03 | locus YNL322C, strain KRE1 (second series), stronger effect = lower value 0.971 | locus YNR049C, strain mso1, stronger effect = lower value 0.959 | locus YNR052C, strain pop2, stronger effect = lower value 0.999 | locus YOL006C, strain TOP1, stronger effect = lower value 1.04 | locus YOL012C, strain htz1 0.875 | locus YOL147C, strain pex11, stronger effect = lower value 1.01 | locus YOR001W, strain rrp6, stronger effect = lower value 1.03 | locus YOR061W, strain CKA2, stronger effect = lower value 1.01 | locus YOR069W, strain VPS5, stronger effect = lower value 0.999 | locus YOR070C, strain gyp1, stronger effect = lower value 0.995 | locus YOR080W, strain dia2, stronger effect = lower value 0.973 | locus YOR083W, strain WHI5, stronger effect = lower value 0.977 | locus YOR106W, strain vam3, stronger effect = lower value 0.956 | locus YOR136W, strain idh2, stronger effect = lower value 1.02 | locus YOR144C, strain elg1, stronger effect = lower value 1.02 | locus YOR184W, strain ser1, stronger effect = lower value 1.02 | locus YOR265W, strain rbl2, stronger effect = lower value 0.999 | locus YOR270C, strain vph1, stronger effect = lower value 0.965 | locus YOR290C, strain snf2, stronger effect = lower value 0.955 | locus YOR316C, strain cot1, stronger effect = lower value 1.02 | locus YPL051W, strain arl3, stronger effect = lower value 0.98 | locus YPL078C, strain atp4, stronger effect = lower value 0.977 | locus YPL106C, strain sse1, stronger effect = lower value 0.997 | locus YPL240C, strain hsp82, stronger effect = lower value 0.982 | locus YPR119W, strain clb2, stronger effect = lower value 1.01 | locus YPR141C, strain kar3, stronger effect = lower value 1 | locus YPR163C, strain tif3, stronger effect = lower value 1.02 | locus YPR167C, strain met16, stronger effect = lower value 0.999 | strain wtn01, stronger effect = lower value 1.01

— PubChem BioAssay AID1159580 (chemical genetic matrix, 2015)
